{"source": "ChEMBL document CHEMBL4513216", "about": "“Probing the Open Global Health Chemical Diversity Library for Multistage-Active Starting Points for Next-Generation Antimalarials” (ACS Infect Dis, 2020)", "note": "Among all 65,000 compounds or so, about 2,100 (3.2%) showed an effect of 50% or more. The median lay at about -52%. What follows is part of a selection rich in strong results, with near analogues and random picks from the rest."}
{"tested_on": "Plasmodium falciparum", "assay": "Screen against P. falciparum Asexual Blood Stage (ABS), at 5uM", "assay_type": "functional, Dd2", "conditions": "tested at 5 uM", "units": {"INHIBITION": "%"}}
{"smiles": "Cc1cnn(CC(C)NCc2ccc(C#N)cc2F)c1", "note": "(configuration not stated)", "INHIBITION": -84.2}
{"smiles": "COc1ccc(CNC(C)Cn2cccn2)c(OC)c1OC", "note": "(configuration not stated)", "INHIBITION": -37.6}
{"smiles": "O=C1Nc2ccccc2C12CCN(Cc1nccs1)CC2", "INHIBITION": -15.8}
{"smiles": "CCC(C)N(Cc1ccc(C)cc1)Cc1c[nH]c(C)n1", "note": "(configuration not stated)", "INHIBITION": 77.5}
{"smiles": "CN(C)c1nccc(N2CCO[C@H]3CN(Cc4ccsc4)C[C@H]32)n1", "INHIBITION": 69.7}
{"smiles": "CCN(CC)CCN1CCO[C@H]2[C@@H](OCc3ccccn3)CC[C@@H]21", "INHIBITION": -115}
{"smiles": "COCCN1CCC2(C1)CN(c1ncc(F)cn1)C2", "INHIBITION": -81.1}
{"smiles": "CCN1CCCC12CCCN(c1ncccn1)C2", "note": "(configuration not stated)", "INHIBITION": -31.8}
{"smiles": "CCc1c(C)[nH]c(C2(N)CCCC2)nc1=O", "INHIBITION": -43.5}
{"smiles": "COc1ccc(C(=O)C2CCCN(Cc3ccccc3O)C2)c(OC)c1", "note": "(configuration not stated)", "INHIBITION": -55.9}
{"smiles": "CN1CCCC(c2cccc(-c3cccc(C(F)(F)F)c3)n2)C1", "note": "(configuration not stated)", "INHIBITION": 73.7}
{"smiles": "CCc1nc(N)nc(N2CCCC3(CCN(C)CC3)CC2)c1C", "INHIBITION": 76.1}
{"smiles": "O=C(O)CN1CCC(F)(F)C2(CCN(c3ccccn3)C2)C1", "note": "(configuration not stated)", "INHIBITION": -77.3}
{"smiles": "Cc1ccc(-n2cnnn2)cc1NCC(=O)Nc1cc(F)ccc1F", "INHIBITION": 72.3}
{"smiles": "Cc1ccc(CC(=O)N2CCN(CC(O)c3ccccc3)CC2)cn1", "note": "(configuration not stated)", "INHIBITION": -130}
{"smiles": "CC(=O)N1C[C@@H]2CN(Cc3cccnc3)CCO[C@@H]2C1", "INHIBITION": -51.9}
{"smiles": "c1cc(COC[C@@]23CCC[C@@H]2CN(C2CCOCC2)C3)ccn1", "INHIBITION": -24.5}
{"smiles": "c1ccc(CNc2ncc(CN3CC[C@@H]4CC[C@H](C3)N4)cn2)cc1", "INHIBITION": -65}
{"smiles": "COCCN1CCN(c2ccc(C)nn2)Cc2ccc(C)nc21", "INHIBITION": -54.8}
{"smiles": "CNC(=O)CN1CCC12CCN(C(=O)Cc1ccccc1)C2", "note": "(configuration not stated)", "INHIBITION": -6.6}
{"smiles": "CC(=O)N1CC2(CCNCC2)c2cc(Cl)ccc21", "INHIBITION": 3.4}
{"smiles": "Cc1nn(C)c2nc(N3CCCCC3c3cccnc3)sc12", "note": "(configuration not stated)", "INHIBITION": -114}
{"smiles": "CC(C)(C)n1cc(C2=CCN(CCN3CCCCCC3)CC2)cn1", "INHIBITION": 71.5}
{"smiles": "Cc1noc([C@]23COC[C@H]2CN(C(C)C)C3)n1", "INHIBITION": -38.3}
{"smiles": "O=C(NCc1cccnc1)C1=NOC2(CCCN(CCO)C2)C1", "note": "(configuration not stated)", "INHIBITION": -58.4}
{"smiles": "CCN1CCc2c(cccc2NC(=O)N(C)C2CCSC2)C1", "note": "(configuration not stated)", "INHIBITION": -40.2}
{"smiles": "COc1ccc(F)c(CN2CCCC(O)(CNC3CCCCC3)C2=O)c1", "note": "(configuration not stated)", "INHIBITION": 70.3}
{"smiles": "CNC(=O)[C@H]1C[C@@H]2CN(C(=O)c3cncc(C)c3)C[C@@H]2N1C", "INHIBITION": -93.3}
{"smiles": "Cc1cc(CN2C[C@@H]3COC[C@]3(CNS(C)(=O)=O)C2)no1", "INHIBITION": -20.4}
{"smiles": "CCN(CCN(C)C)c1nc(CCN)nc2sc(C)c(C)c12", "INHIBITION": 89.8}
{"smiles": "Cc1ccc2c(n1)N(CC1CC1)CCN(S(=O)(=O)C1CC1)C2", "INHIBITION": -28.5}
{"smiles": "CN(Cc1ccccc1)c1ncccc1CNC1CN2CCC1CC2", "note": "(configuration not stated)", "INHIBITION": 62.6}
{"smiles": "Cc1noc(C)c1CN1CCCC2(CCN(CC3CCCC3)C2)C1", "note": "(configuration not stated)", "INHIBITION": 83.1}
{"smiles": "CCN1CCNC(=O)C12CCN(C(=O)c1ccccn1)CC2", "INHIBITION": -86.3}
{"smiles": "CCN(CC)C(=O)c1ccc(NC(=O)CNc2ccc(F)cc2Cl)cc1", "INHIBITION": -91.8}
{"smiles": "Cc1c(CC(=O)N2CCN(C(C)C)CC2)nnn1-c1ccccc1", "INHIBITION": -40.6}
{"smiles": "CCc1nc(CNC(C)Cn2cccn2)cs1", "note": "(configuration not stated)", "INHIBITION": -78.5}
{"smiles": "COc1ccc(C[C@H]2CNCC[C@@H]2OC)cc1", "INHIBITION": 78.3}
{"smiles": "Cc1cccc(CN2C(=O)CC[C@H]3[C@@H]2CCN3CC(=O)N(C)C)n1", "INHIBITION": -71}
{"smiles": "CCOCCN(C)C(=O)Nc1cccc2c1CCN(CC)C2", "INHIBITION": -88.7}
{"smiles": "O[C@]12CCNC[C@H]1CN(c1ncccc1Cl)CC2", "INHIBITION": -135}
{"smiles": "CC(C)Nc1ccc2nc(C3CCNCC3)nn2c1", "INHIBITION": -54.1}
{"smiles": "Fc1ccccc1-c1cc(N2[C@@H]3CC[C@H]2CNC3)n2nccc2n1", "INHIBITION": -59}
{"smiles": "CNCCc1nc2cc(Cl)ccc2[nH]1", "INHIBITION": -71}
{"smiles": "Cc1sc2nc(CCN)nc(N3CCC(N4CCCC4)CC3)c2c1C", "INHIBITION": 84.3}
{"smiles": "Cc1n[nH]c(C)c1CC(=O)N1CCN(C)C2(CCNC(=O)CC2)C1", "note": "(configuration not stated)", "INHIBITION": -115}
{"smiles": "CCN1CCCC1CN(CCN(C)C)S(=O)(=O)c1ccccc1C#N", "note": "(configuration not stated)", "INHIBITION": 79.6}
{"smiles": "COc1ccc(CC(C)(O)CNC(=O)c2cccs2)cc1", "note": "(configuration not stated)", "INHIBITION": 89.1}
{"smiles": "Cc1n[nH]cc1C(=O)NCc1cccnc1N1CCc2ccccc2C1", "INHIBITION": 75.3}
{"smiles": "CC(=O)N1CCN(Cc2ccncc2)CC2(CC(=O)N(C)C2)C1", "note": "(configuration not stated)", "INHIBITION": -18.8}
{"smiles": "O=C(c1cc(-n2cccc2)ccc1Cl)N1CCC2(CC1)OCCO2", "INHIBITION": -6.62}
{"smiles": "CCC1CNCc2cc3c(OC)ccc(OC)c3nc2O1", "note": "(configuration not stated)", "INHIBITION": -11}
{"smiles": "Cc1nc(O)cc(CNC(=O)CC[C@@H]2CCCN3CCCC[C@H]23)n1", "INHIBITION": -4.68}
{"smiles": "COCC1COCCC12CCN(C(=O)Cc1cccc(OC)c1)CC2", "note": "(configuration not stated)", "INHIBITION": -3.52}
{"smiles": "Fc1cnccc1CN1CCC2(CCN2c2ncccn2)C1", "note": "(configuration not stated)", "INHIBITION": -10.7}
{"smiles": "Cc1ccccc1CC1(CO)CCCN(c2ncncc2C(C)C)C1", "note": "(configuration not stated)", "INHIBITION": 85}
{"smiles": "COc1ccccc1OCC(=O)N1CCN(Cc2noc(C)n2)CC1", "INHIBITION": -68.9}
{"smiles": "COc1ccccc1CCN[C@@H]1c2ccccc2C2(CCNCC2)[C@H]1O", "INHIBITION": 81.5}
{"smiles": "COc1ccc2[nH]c(C[C@@H]3C[C@@H](C(C)C)[C@H](CN(C)C)C=C3C)nc2c1", "INHIBITION": 78.9}
{"smiles": "NC(=O)c1cccc2nc([C@H]3CCN(Cc4ccccn4)C3)[nH]c12", "INHIBITION": 95.1}
{"smiles": "CCN1CCC(c2cncc(N(C)C)n2)CC1", "INHIBITION": -163}
{"smiles": "CC(C)NC(=O)[C@H]1C[C@@H]2[C@@H](C1)OCCN2Cc1ccncc1", "INHIBITION": -82}
